{"source": "PubChem BioAssay (NCI)", "note": "This is part of a sample that, as a whole, favours compounds with a hit. Of some 83,000 tested, about 20% had one in any assay.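 Cell lines were cultured in 96-well plates, exposed to a single compound concentration, and assessed for percent growth 48 hours later.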 Values without a mark were called inactive. Calls of active or inactive are those of the source."}
{"system": "SNB-75 CNS", "experiment": "NCI-60 one-dose screen, 48 h (100 = growth as untreated, 0 = no growth, -100 = all killed)", "settings": "10 µM unless noted", "method": "Growth inhibition of the SNB-75 human tumor cell line is measured as a screen for anti-cancer activity. Cells are grown in 96 well plates and exposed to the test compound for 48 hours. Compounds are tested at a single concentration, which is 10^-5 M for most compounds. The reported endpoint is percent growth (GI% or GIPRCNT), where numbers from 0 - 100% represent growth inhibition, and numbers from -100% - 0 represent cell death. For example, a value of 40 represents 60% growth inhibition. A value of 0 means no net growth occurred over the course of the experiment. A value of -40 indicates 40% of cells at the beginning of the experiment died by the end of the experiment. A value of -100 means all cells are dead at the end of the experiment.\nNCI-60 Human Tumor Cell Lines Screen was performed using the standard one-dose NCI protocol, which is described in more detail at https://dtp.cancer.gov/discovery_development/nci-60/default.htm.\nCompounds with GIPRCNT values below 10 were considered active. Activity score was based on GIPRCNT using the following formula: […]\nScore is 0 for GIPRCNT values of 100 or above, 50 for GIPRCNT values of 0, and 100 for GIPRCNT values of -100."}
{"smiles": "CC(=O)O[C@@H]1C2=C(C)C3(CC3)[C@@](C)(O)C(=O)C2=C[C@@]1(C)CO", "growth": "-85.7% (active)"}
{"smiles": "CC(C)OC(=S)[S-].[Au+].c1ccc([PH+](c2ccccc2)c2ccccc2)cc1", "growth": "18.5%"}
{"smiles": "CN(Cc1cccnc1)N=O", "growth": "85.1%"}
{"smiles": "C[C@]12CC[C@@H]3C4=C(CC[C@H]3[C@@H]1CC[C@@H]2O)CC(=O)CC4", "growth": "101%"}
{"smiles": "C[CH2][Sn]([CH2]C)([CH2]C)[NH]S(=O)(=O)c1ccc(C)cc1", "growth": "94.6%"}
{"smiles": "Cc1nnc([S-])s1.[Au+].c1ccc([PH+](c2ccccc2)c2ccccc2)cc1", "growth": "-76.3% (active)"}
{"smiles": "CC(=O)O[C@H]1CC[C@H]2[C@@H]3CC[C@H]4CC=C(C)C[C@]4(C)[C@H]3CC[C@]12C", "growth": "110%"}
{"smiles": "CC(=O)N1N=C(c2ccccc2)CC1c1sc(N(CCCl)CCCl)nc1Cl", "note": "(stereo not given)", "growth": "83.1%"}
{"smiles": "O=C(O)CNC(=O)c1ccccc1", "growth": "93.7%"}
{"smiles": "CNC(=O)Oc1cc(C(C)C)ccc1Sc1ccc(C(C)C)cc1OC(=O)NC", "growth": "52.1%"}
{"smiles": "CC(N)Cc1ccc(O)cc1", "note": "(stereo not given)", "growth": "107%"}
{"smiles": "COc1cc(C2=NN(c3ccccc3)C(c3sc(N(CCCl)CCCl)nc3Cl)C2)cc(OC)c1OC", "note": "(stereo not given)", "growth": "69.2%"}
{"smiles": "Nc1ccc(N)c2c1Oc1ccccc1O2", "growth": "108%"}
{"smiles": "COc1ccc(CN2CCN(Cc3ccccc3)CC2)c(O)c1", "growth": "89.8%"}
{"smiles": "Cc1ccc(C(=O)C2CN(C)CCC2(O)c2ccc(C)cc2)cc1", "note": "(stereo not given)", "growth": "96%"}
{"smiles": "Oc1ccc(O)c2c1C1(Cl)C(Cl)=C(Cl)C2(Cl)C1(Cl)Cl", "growth": "31.6%"}
{"smiles": "CC(C)C1c2ccc(O)cc2Oc2nc(N)c(C#N)c(N)c21", "note": "(stereo not given)", "growth": "81.4%"}
{"smiles": "ClCCN(CCCl)c1nc(Cl)c(C2CC(c3ccc(Cl)cc3)=NN2c2cc(Cl)cc(Cl)c2)s1", "note": "(stereo not given)", "growth": "97.7%"}
{"smiles": "COc1ccc(C2=NN(c3ccccc3)C(c3sc(N(CCCl)CCCl)nc3Cl)C2)cc1", "note": "(stereo not given)", "growth": "74.2%"}
{"smiles": "O=C(/C=C/c1ccccc1)N[C@@H](CO)Cc1cnc[nH]1", "growth": "94.3%"}
{"smiles": "COc1ccccc1N1CCN(CCc2c[nH]c3cc4c(cc23)OCO4)CC1", "growth": "91.6%"}
{"smiles": "CC12CC[C@H](O)C=C1/C(=N/O)CC1C2CCC2(C)C1CC[C@@H]2O", "note": "(stereo not given in full)", "growth": "79.2%"}
{"smiles": "COP(=S)(OC)Oc1ccc(SC)c(C)c1", "growth": "89.6%"}
{"smiles": "O=C(CF)N(O)c1ccc(/C=C/c2ccccc2)cc1", "growth": "70.9%"}
{"smiles": "c1ccc([As]=[As]c2ccccc2)cc1", "note": "(stereo not given)", "growth": "14.3%"}
{"smiles": "CCCCn1cc(C(=O)/C(C#N)=C/c2cc3ccccc3nc2Cl)c2cc(OC)ccc21", "growth": "75.4%"}
{"smiles": "CCN1CC2(CN(CC)C1=S)C(=O)NC(=O)NC2=O", "growth": "95.8%"}
{"smiles": "O=C(CCl)NCNC(=O)CCl", "growth": "85.9%"}
{"smiles": "O=C(Nc1ccc(S(=O)(=O)F)cc1)Oc1ccccc1", "growth": "85.5%"}
{"smiles": "Nc1cccc(CC(=O)Nc2ccc(S(=O)(=O)F)cc2)c1", "growth": "71.8%"}
{"smiles": "CC(=O)[O][Hg][c]1ccccc1", "growth": "-65.9% (active)"}
{"smiles": "O1[As]2O[As]3O[As]1O[As](O2)O3", "growth": "-0.103% (active)"}
{"smiles": "CC1(C)N=C(N)N=C(N)N1c1ccc(CNC(=O)Nc2ccc(S(=O)(=O)F)c(Cl)c2)c(Cl)c1", "growth": "69.2%"}
{"smiles": "O=S(=O)(F)c1ncnc2nc[nH]c12", "growth": "87.3%"}
{"smiles": "FC(F)=C(F)c1ccccc1", "growth": "88.8%"}
{"smiles": "COc1cccc2c1C(=O)c1c(O)c3c(c(O)c1C2=O)CC(O)(/C(C)=N/NC(=O)CCC(=O)N/N=C(\\C)C1(O)Cc2c(O)c4c(c(O)c2C(OC2CC(N)C(O)C(C)O2)C1)C(=O)c1c(OC)cccc1C4=O)CC3OC1CC(N)C(O)C(C)O1", "note": "(stereo not given)", "growth": "-53.2% [5 µM] (active)"}
{"smiles": "CNC(=O)Oc1cccc(N(C)C)c1", "growth": "97.5%"}
{"smiles": "O=C(O)c1[nH]c(=O)[nH]c(=O)c1F", "growth": "99%"}
{"smiles": "CC1(C)CC2(CC(C)(C)c3cc(O)c(O)cc32)c2cc(O)c(O)cc21", "growth": "81.2%"}
{"smiles": "O=C(CI)Nc1ccc(Br)cc1", "growth": "96.7%"}
